Data from PubChem BioAssay (EPA / NIEHS).
Activity calls are given as the source filed them. How the source made its calls: active means hit-call score of the fitted dose curve at least 0.9, where 1 is the maximum; inactive means score below 0.9.

How the values were obtained:
Details in all cases: mRNA level, 48 h; actives raise or lower the signal
[1] = read-out: Tumor necrosis factor receptor superfamily member 6 (Homo sapiens) (UniProt P25445); assay: LTEA_HepaRG_FAS: Life Technologies and Expression Analysis (LTEA) Assay for Fas cell surface death receptor (FAS) using HepaRG (AID 2283447)
How it was run: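 FAS transcript level was measured by TaqMan qRT-PCR against three housekeeping genes after 48 h chemical exposure. Cells were HepaRG, 0.5% DMSO vehicle, with a top concentration of 100 uM and half-log dilutions over eight points, in duplicate.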

[2] = read-out: Fatty acid synthase (Homo sapiens) (UniProt P49327); assay: LTEA_HepaRG_FASN: Life Technologies and Expression Analysis (LTEA) Assay for Fatty Acid Synthase (FASN) using HepaRG (AID 2283448)
How it was run: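 FASN transcript measured by TaqMan qRT-PCR, normalised to three housekeeping genes, after 48 h chemical exposure of HepaRG cells. Eight-point half-log series from 100 uM in 0.5% DMSO, duplicates; gain or loss fitted against vehicle.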

[3] = read-out: Cyclin D2 (CCND2), CCND2 (gene 894); assay: LTEA_HepaRG_CCND2: Life Technologies and Expression Analysis (LTEA) Assay for Cyclin D2 (CCND2) using HepaRG (AID 2283449)
How it was run: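 CCND2 transcript levels, quantified by qRT-PCR and normalised to three housekeeping genes, were fitted bidirectionally against 0.5% DMSO. HepaRG cultures were dosed 48 h in duplicate with an 8-point half-log series up to 100 uM.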

[4] = read-out: Cyclin Dependent Kinase Inhibitor 1A (CDKN1A), CDKN1A (gene 1026); assay: LTEA_HepaRG_CDKN1A: Life Technologies and Expression Analysis (LTEA) Assay for Cyclin Dependent Kinase Inhibitor 1A (CDKN1A) using HepaRG (AID 2283450)
How it was run: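 Differentiated HepaRG cells in serum-free induction medium, exposed 48 h in duplicate to eight half-log concentrations up to 100 uM in 0.5% DMSO. mRNA measured by TaqMan qRT-PCR, normalized to ACTB, GAPDH, POLR2A; bidirectional fit versus DMSO.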

[5] = read-out: Cyclin D1 (CCND1), CCND1 (gene 595); assay: LTEA_HepaRG_CCND1: Life Technologies and Expression Analysis (LTEA) Assay for Cyclin D1 (CCND1) using HepaRG (AID 2283451);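 on AC50: TaqMan qRT-PCR transcript level normalised to ACTB GAPDH and POLR2A housekeeping genes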
How it was run: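 Differentiated HepaRG cells exposed 48 h in serum-free induction medium to eight half-log concentrations from 100 uM top, 0.5% DMSO, duplicates. CCND1 mRNA measured by Fluidigm TaqMan qRT-PCR, normalised to ACTB, GAPDH, POLR2A; bidirectional fit.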

[6] = read-out: catalase (CAT), CAT (gene 847); assay: LTEA_HepaRG_CAT: Life Technologies and Expression Analysis (LTEA) Assay for catalase (CAT) using HepaRG (AID 2283452)
How it was run: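 Expression of CAT was quantified by TaqMan qRT-PCR with ACTB/GAPDH/POLR2A normalization after 48 h chemical exposure of HepaRG. Eight-point half-log series, top 100 uM, in 0.5% DMSO; gain or loss fitted against vehicle.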

[7] = read-out: flavin-containing dimethylaniline monooxygenases 3 (FMO3), FMO3 (gene 2328); assay: LTEA_HepaRG_FMO3: Life Technologies and Expression Analysis (LTEA) Assay for flavin-containing dimethylaniline monooxygenases 3 (FMO3) using HepaRG (AID 2283453)
How it was run: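 FMO3 transcript quantified by TaqMan qRT-PCR against three housekeeping genes after 48 h chemical exposure of HepaRG cells. Eight-point half-log series, top 100 uM, 0.5% DMSO vehicle; phenobarbital 1mM induction control; up- or down-regulation fitted.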

[8] = read-out: Cytochrome P450 (CYP1A1), CYP1A1 (gene 1543); assay: LTEA_HepaRG_CYP1A1: Life Technologies and Expression Analysis (LTEA) Assay for Cytochrome P450 (CYP1A1) using HepaRG (AID 2283454)
How it was run: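 Differentiated human HepaRG cells, after 48 h plating, exposed in duplicate for 48 h in serum-free induction medium to 8 half-log concentrations up to 100 uM in 0.5% DMSO. CYP1A1 mRNA by qRT-PCR, normalized to ACTB/GAPDH/POLR2A; bidirectional fit versus DMSO.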

[9] = read-out: CFLAR gene, CFLAR (gene 8837); assay: LTEA_HepaRG_CFLAR: Life Technologies and Expression Analysis (LTEA) Assay for CFLAR gene using HepaRG (AID 2283455)
How it was run: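 Transcript level by qRT-PCR (normalized to ACTB, GAPDH and POLR2A) after 48 h chemical exposure of HepaRG cells, top concentration 100 uM with half-log steps, 0.5% DMSO vehicle, duplicates; fitted bidirectionally against DMSO baseline.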

[10] = read-out: Forkhead box O1 (FOXO1), FOXO1 (gene 2308); assay: LTEA_HepaRG_FOXO1: Life Technologies and Expression Analysis (LTEA) Assay for Forkhead box O1 (FOXO1) using HepaRG (AID 2283456)
How it was run: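 FOXO1 transcript quantified by qRT-PCR after 48 h chemical exposure (top 100 uM, half-log steps, 0.5% DMSO) of HepaRG cells, housekeeping-normalized (ACTB/GAPDH/POLR2A). Changes fitted in both directions relative to vehicle.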

[11] = read-out: growth arrest and DNA damage 45 (GADD45A), GADD45A (gene 1647); assay: LTEA_HepaRG_GADD45A: Life Technologies and Expression Analysis (LTEA) Assay for growth arrest and DNA damage 45 (GADD45A) using HepaRG (AID 2283458)
How it was run: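 GADD45A expression was measured by TaqMan qRT-PCR against three housekeeping genes (ACTB, GAPDH, POLR2A) after 48 h treatment of HepaRG cells. Eight-point half-log series up to 100 uM in 0.5% DMSO, run in duplicate.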

[12] = read-out: Forkhead box O3 (FOXO3), FOXO3 (gene 2309); assay: LTEA_HepaRG_FOXO3: Life Technologies and Expression Analysis (LTEA) Assay for Forkhead box O3 (FOXO3) using HepaRG (AID 2283459)
How it was run: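 FOXO3 transcript measured by qRT-PCR (normalized to ACTB, GAPDH, POLR2A) after 48 h exposure of HepaRG cells in serum-free induction medium. Duplicates, eight half-log concentrations up to 100 uM, 0.5% DMSO; gain or loss fitted against DMSO.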

[13] = read-out: ABC Transporter (ABCB1), ABCB1 (gene 5243); assay: LTEA_HepaRG_ABCB1: Life Technologies and Expression Analysis (LTEA) Assay for ABC Transporter (ABCB1) using HepaRG (AID 2283460)
How it was run: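 ABCB1 transcript level measured by TaqMan qRT-PCR against three housekeeping genes after 48 h chemical exposure of differentiated HepaRG cells. Top concentration 100 uM, half-log steps, eight points, 0.5% DMSO vehicle; bidirectional fit relative to DMSO.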

[14] = read-out: ABC Transporter (ABCC3), ABCC3 (gene 8714); assay: LTEA_HepaRG_ABCC3: Life Technologies and Expression Analysis (LTEA) Assay for ABC Transporter (ABCC3) using HepaRG (AID 2283462)
How it was run: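 Differentiated human HepaRG cells exposed 48 h in serum-free induction medium, 0.5% DMSO vehicle, 8-point half-log series to 100 uM in duplicate. ABCC3 mRNA by qRT-PCR, normalised to ACTB, GAPDH, POLR2A; bidirectional fit vs DMSO.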

[15] = read-out: ABC Transporter (ABCB11), ABCB11 (gene 8647); assay: LTEA_HepaRG_ABCB11: Life Technologies and Expression Analysis (LTEA) Assay for ABC Transporter (ABCB11) using HepaRG (AID 2283463)
How it was run: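 ABCB11 transcript levels quantified by TaqMan qRT-PCR against three housekeeping genes after 48 h chemical exposure of HepaRG cultures. Concentrations up to 100 uM in half-log steps, 0.5% DMSO vehicle; both induction and suppression scored.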

[16] = read-out: ABC Transporter (ABCC2), ABCC2 (gene 1244); assay: LTEA_HepaRG_ABCC2: Life Technologies and Expression Analysis (LTEA) Assay for ABC Transporter (ABCC2) using HepaRG (AID 2283464)
How it was run: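 Differentiated HepaRG cells in serum-free induction medium exposed 48 h to eight half-log concentrations up to 100 uM, 0.5% DMSO, in duplicate. ABCC2 mRNA measured by qRT-PCR (TaqMan, Fluidigm), normalized to ACTB, GAPDH and POLR2A. Fitted in both directions against DMSO.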

[17] = read-out: Broad substrate specificity ATP-binding cassette transporter ABCG2 (Homo sapiens) (UniProt Q9UNQ0); assay: LTEA_HepaRG_ABCG2: Life Technologies and Expression Analysis (LTEA) Assay for ABC Transporter (ABCG2) using HepaRG (AID 2283465)
How it was run: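 ABCG2 transcript was quantified by TaqMan qRT-PCR against three housekeeping genes in HepaRG cells. Cells were treated in duplicate for 48 h across an 8-point half-log series up to 100 uM, with 0.5% DMSO vehicle. Gain or loss versus DMSO was fit.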

[18] = read-out: ATP-citrate lyase (ACLY), ACLY (gene 47); assay: LTEA_HepaRG_ACLY: Life Technologies and Expression Analysis (LTEA) Assay for ATP-citrate lyase (ACLY) using HepaRG (AID 2283466)
How it was run: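 ACLY mRNA quantified by qRT-PCR on Fluidigm arrays against three housekeeping genes, after 48 h chemical treatment of HepaRG cells (top concentration 100 uM, half-log steps, 0.5% DMSO vehicle). Up- or down-regulation fitted relative to DMSO.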

[19] = read-out: growth arrest and DNA damage 45 (GADD45B), GADD45B (gene 4616); assay: LTEA_HepaRG_GADD45B: Life Technologies and Expression Analysis (LTEA) Assay for growth arrest and DNA damage 45 (GADD45B) using HepaRG (AID 2283461)
How it was run: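 Differentiated human HepaRG cells in serum-free induction medium exposed 48 h in duplicate to eight concentrations, top 100 uM, half-log steps, 0.5% DMSO. GADD45B mRNA by TaqMan qRT-PCR, normalized to ACTB, GAPDH, POLR2A; bidirectional fit versus DMSO.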

Measured: AC50

Chain of Fatty acid synthase (Homo sapiens) (P49327 whole entry, looked up): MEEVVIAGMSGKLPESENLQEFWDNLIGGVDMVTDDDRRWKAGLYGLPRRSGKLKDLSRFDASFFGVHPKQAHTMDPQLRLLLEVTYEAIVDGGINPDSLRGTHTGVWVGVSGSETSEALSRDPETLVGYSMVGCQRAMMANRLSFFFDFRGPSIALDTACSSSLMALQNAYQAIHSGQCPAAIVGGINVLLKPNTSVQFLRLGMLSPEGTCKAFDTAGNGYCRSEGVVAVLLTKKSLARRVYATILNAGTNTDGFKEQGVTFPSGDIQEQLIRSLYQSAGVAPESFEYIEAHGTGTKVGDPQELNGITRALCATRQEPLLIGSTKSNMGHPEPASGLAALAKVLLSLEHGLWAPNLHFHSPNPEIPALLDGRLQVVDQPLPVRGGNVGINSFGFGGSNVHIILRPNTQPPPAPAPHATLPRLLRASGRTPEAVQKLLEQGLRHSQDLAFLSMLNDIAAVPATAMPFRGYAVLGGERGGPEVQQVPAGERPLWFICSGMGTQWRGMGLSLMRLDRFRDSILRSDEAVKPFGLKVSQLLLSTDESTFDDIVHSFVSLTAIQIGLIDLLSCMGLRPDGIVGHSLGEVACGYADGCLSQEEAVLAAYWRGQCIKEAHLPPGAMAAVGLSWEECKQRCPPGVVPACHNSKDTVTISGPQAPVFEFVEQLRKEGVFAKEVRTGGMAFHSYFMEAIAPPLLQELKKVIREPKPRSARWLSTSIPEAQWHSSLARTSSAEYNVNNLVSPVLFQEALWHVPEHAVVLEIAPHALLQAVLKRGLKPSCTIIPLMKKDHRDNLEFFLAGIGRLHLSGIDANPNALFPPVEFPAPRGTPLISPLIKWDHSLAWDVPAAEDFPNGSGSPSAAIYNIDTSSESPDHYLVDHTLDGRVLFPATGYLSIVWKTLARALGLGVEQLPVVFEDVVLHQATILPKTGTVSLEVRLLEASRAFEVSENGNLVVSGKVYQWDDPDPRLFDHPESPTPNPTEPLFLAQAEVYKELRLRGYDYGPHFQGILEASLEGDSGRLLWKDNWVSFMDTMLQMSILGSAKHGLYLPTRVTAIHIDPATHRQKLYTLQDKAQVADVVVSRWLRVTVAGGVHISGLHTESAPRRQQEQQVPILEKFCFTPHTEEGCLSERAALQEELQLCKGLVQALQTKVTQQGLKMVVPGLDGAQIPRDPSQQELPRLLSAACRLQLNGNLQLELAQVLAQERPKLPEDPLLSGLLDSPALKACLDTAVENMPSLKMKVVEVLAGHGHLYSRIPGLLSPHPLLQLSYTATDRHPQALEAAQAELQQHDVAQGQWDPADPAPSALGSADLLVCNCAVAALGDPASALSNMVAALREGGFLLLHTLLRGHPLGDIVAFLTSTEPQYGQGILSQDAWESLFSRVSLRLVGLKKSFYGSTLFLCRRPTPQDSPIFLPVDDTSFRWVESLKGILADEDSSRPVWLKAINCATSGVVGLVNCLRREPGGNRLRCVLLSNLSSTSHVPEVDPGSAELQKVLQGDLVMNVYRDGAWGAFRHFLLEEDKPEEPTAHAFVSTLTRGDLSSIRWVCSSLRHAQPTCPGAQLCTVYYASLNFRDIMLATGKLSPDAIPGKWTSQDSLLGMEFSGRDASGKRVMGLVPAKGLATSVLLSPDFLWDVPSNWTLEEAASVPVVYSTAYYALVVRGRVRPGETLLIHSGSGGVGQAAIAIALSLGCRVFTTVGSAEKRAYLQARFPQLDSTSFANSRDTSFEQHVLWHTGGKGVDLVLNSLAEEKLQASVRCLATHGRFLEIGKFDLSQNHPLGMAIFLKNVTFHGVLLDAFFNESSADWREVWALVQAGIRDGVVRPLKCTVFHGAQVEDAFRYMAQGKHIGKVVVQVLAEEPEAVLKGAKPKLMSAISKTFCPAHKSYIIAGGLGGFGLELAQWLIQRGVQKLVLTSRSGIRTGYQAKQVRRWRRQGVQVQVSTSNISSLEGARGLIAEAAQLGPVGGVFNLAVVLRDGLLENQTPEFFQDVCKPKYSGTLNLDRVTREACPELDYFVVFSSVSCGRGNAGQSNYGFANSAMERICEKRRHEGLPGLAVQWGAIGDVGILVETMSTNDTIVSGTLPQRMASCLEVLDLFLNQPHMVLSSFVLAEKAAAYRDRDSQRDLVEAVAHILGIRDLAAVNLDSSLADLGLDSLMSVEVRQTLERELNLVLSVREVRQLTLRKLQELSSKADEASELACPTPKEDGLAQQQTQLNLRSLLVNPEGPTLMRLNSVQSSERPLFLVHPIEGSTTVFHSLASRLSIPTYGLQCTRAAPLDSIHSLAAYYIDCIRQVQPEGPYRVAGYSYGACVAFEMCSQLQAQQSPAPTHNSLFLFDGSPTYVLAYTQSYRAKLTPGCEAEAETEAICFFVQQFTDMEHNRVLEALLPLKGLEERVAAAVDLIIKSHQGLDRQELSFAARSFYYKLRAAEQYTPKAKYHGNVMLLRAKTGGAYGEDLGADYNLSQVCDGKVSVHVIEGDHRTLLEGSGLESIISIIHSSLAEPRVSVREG
Chain of Broad substrate specificity ATP-binding cassette transporter ABCG2 (Homo sapiens) (Q9UNQ0 whole entry, looked up): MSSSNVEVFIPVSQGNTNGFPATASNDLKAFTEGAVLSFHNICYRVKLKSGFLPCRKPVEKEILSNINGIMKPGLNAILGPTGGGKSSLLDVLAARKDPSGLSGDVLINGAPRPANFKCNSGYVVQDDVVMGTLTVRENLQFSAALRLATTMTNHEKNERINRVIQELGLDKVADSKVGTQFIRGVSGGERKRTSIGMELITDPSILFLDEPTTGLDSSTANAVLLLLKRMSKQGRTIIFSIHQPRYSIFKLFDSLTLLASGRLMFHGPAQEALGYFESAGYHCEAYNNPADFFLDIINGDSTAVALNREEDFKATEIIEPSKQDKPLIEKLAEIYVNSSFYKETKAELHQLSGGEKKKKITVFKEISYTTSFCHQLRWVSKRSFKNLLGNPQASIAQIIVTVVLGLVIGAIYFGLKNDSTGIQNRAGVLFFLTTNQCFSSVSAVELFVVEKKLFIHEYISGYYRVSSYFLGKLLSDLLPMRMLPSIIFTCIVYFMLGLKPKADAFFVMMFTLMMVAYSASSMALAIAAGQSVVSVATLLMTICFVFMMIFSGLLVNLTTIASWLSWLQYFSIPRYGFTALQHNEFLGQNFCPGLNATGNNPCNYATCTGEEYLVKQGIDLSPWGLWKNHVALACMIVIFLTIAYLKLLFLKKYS

COP(=O)(OC)SCn1c(=O)oc2cc(Cl)cnc21
active: [5] 78.5 µM | [8] 38.6 µM | [11] 0.029 µM | [15] 39.3 µM
inactive: [1] | [2] | [3] | [4] | [6] | [7] | [9] | [10] | [12] | [13] | [14] | [16] | [17] | [18]

CC1=NNC(=O)N(/N=C/c2cccnc2)C1
inactive: [1] | [3] | [4] | [5] | [6] | [7] | [9] | [10] | [11] | [12] | [13] | [19] | [14] | [15] | [16] | [17] | [18]
active: [2] 13.4 µM | [8] 27.5 µM

Nc1c(Cl)cc([N+](=O)[O-])cc1Cl
active: [2] 16.9 µM | [5] 50 µM | [6] 41.4 µM | [7] 50 µM | [8] 7.36 µM | [9] 17.7 µM | [11] 78.9 µM | [12] 7.33 µM | [13] 31.1 µM | [19] 11.9 µM | [15] 37.4 µM | [16] 84.2 µM | [17] 80.4 µM
inactive: [1] | [3] | [4] | [10] | [14] | [18]
